Records with an inconclusive call do not appear. The source made the active and inactive calls. Unless noted, calls follow the shape of the dose curve; as a rule, active = well fitted curve in the direction sought with a large enough effect in the repeat runs; inconclusive = weak or mixed curves; inactive = no such curve, though single readings can be large; an effect the other way counts as inactive or inconclusive.
Key:
[1] = qHTS assay for small molecules that induce genotoxicity in human embryonic kidney cells expressing luciferase-tagged ATAD5 (AID 651632); also: nearly all actives have a fitted effect of over 15% in size
Procedure, shortened: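 Luminescence read-out: after 16 hr compound exposure at 37C, ATAD5-luciferase HEK293T cells received Amplite, 30 min RT, then CCD imaging. A rise in signal marks genotoxic stress.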

[2] = qHTS assay for small molecule agonists of the p53 signaling pathway - cell viability (AID 651633; calls by dose curve;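 also: p53RE-bla HCT reporter cells with a stable beta-lactamase p53 reporter; series mostly up to about 83 µM; nearly all actives have a fitted effect of over 30% in size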)
Procedure, shortened: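 p53RE-bla cells, seeded at 4,000 per well and rested 5 h at 37 C/5% CO2, received compounds in DMSO for 16 h at 37 C. CellTiter-Glo was then added, and luminescence was read after 30 min at room temperature to gauge cytotoxicity.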

[3] = qHTS assay for small molecules that induce genotoxicity in human embryonic kidney cells expressing luciferase-tagged ATAD5 - cell viability (AID 651634; calls by dose curve; also: nearly all actives have a fitted effect of over 25% in size)
Procedure, shortened: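 HEK293T ATAD5-luc cells, 2,000/well; compound 15.5 hr, 37C/5% CO2; CellTiter-Fluor 30 min, 37C; fluorescence read.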

[4] = qHTS assay for small molecule disruptors of the mitochondrial membrane potential - cell viability (AID 720634; calls by dose curve;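 also: human HepG2 liver cancer cells; series mostly up to about 83 µM; nearly all actives have a fitted effect of over 20% in size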)
Procedure, shortened: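 Luminescence from CellTiter-Glo (ATP content) gave viability in HepG2 cells, read in the same wells as the MMP dye assay after 1 hr compound exposure at 37 C.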

[5] = qHTS assay for small molecule disruptors of the mitochondrial membrane potential (AID 720635)
Procedure, shortened: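 HepG2 cells (2,000/well) attached overnight at 37C, then took compound for 1 hr at 37C, 5% CO2. Mito-MPS dye was added for 30 min; fluorescence was read at 490/535 nm (monomers) and 540/590 nm (aggregates).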

[6] = qHTS assay to test for compound auto fluorescence at 535 nm (green) in HepG2 cells (AID 720675)
[7] = qHTS assay to test for compound auto fluorescence at 460 nm (blue) in HEK293 cells (AID 720678)
Procedure, shortened: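 HEK293, 2,000 cells/well, 10% dialyzed FBS; attach 4-5 hr 37C; pin compound or DMSO; o/n 37C/5% CO2; fluorescence 405/460 nm; triamterene-equivalent units.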

[8] = qHTS assay to test for compound auto fluorescence at 590 nm (red) in HEK293 cells (AID 720679)
Procedure, shortened: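 Intensity at 540nm excitation and 590nm emission is reported as Rose Bengal sodium-equivalent autofluorescence. Measurements followed overnight exposure (37C, 5% CO2) of HEK293 cells, 2,000 per well, to 23 nL compound.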

[9] = qHTS assay to test for compound auto fluorescence at 535 nm (green) in HEK293 cells (AID 720680)
[10] = qHTS assay to test for compound auto fluorescence at 460 nm (blue) in HEK293 cell free culture (AID 720681)
Procedure, shortened: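 Test compounds were pinned into cell-free culture medium (DMEM with 10% FBS) and fluorescence was read directly at Ex/Em 405/460 nm. Signals were expressed as fluorescence equivalents of triamterene, with DMSO vehicle as control.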

[11] = qHTS assay to test for compound auto fluorescence at 535 nm (green) in HEK293 cell free culture (AID 720682)
Procedure, shortened: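 Green-channel intensity (Ex/Em 485/535 nm) was recorded from compound-treated wells containing only DMEM with 10% FBS. Fluorescein provided the equivalency standard.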

[12] = qHTS assay to test for compound auto fluorescence at 590 nm (red) in HEK293 cell free culture (AID 720683)
Procedure, shortened: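 Tox21 10K library compounds were pinned into cell-free DMEM with 10% FBS and fluorescence was read at excitation 540 nm. Activity is expressed as Rose Bengal sodium equivalency.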

[13] = qHTS assay to test for compound auto fluorescence at 590 nm (red) in HepG2 cell free culture (AID 720684)
Procedure, shortened: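 Readout: intrinsic compound fluorescence at 590 nm emission after 540 nm excitation, scaled to Rose Bengal sodium. Matrix was cell-free MEM with 10% FBS; DMSO vehicle wells served as control.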

[14] = qHTS assay to test for compound auto fluorescence at 460 nm (blue) in HepG2 cell free culture (AID 720685)
Procedure, shortened: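 Cell-free plates of MEM plus 10% FBS received 23 nL compound or DMSO vehicle; blue-channel (405/460 nm) intensity scored against triamterene as reference fluorophore.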

[15] = qHTS assay to test for compound auto fluorescence at 535 nm (green) in HepG2 cell free culture (AID 720686)
[16] = qHTS assay to test for compound auto fluorescence at 460 nm (blue) in HepG2 cells (AID 720687)
Procedure, shortened: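 Cells (2,000/well in MEM with 10% FBS) attached overnight at 37 C, then were exposed to compound or DMSO for 1 hr at 37 C, 5% CO2. Fluorescence read at Ex/Em 405/460 nm, expressed as triamterene-equivalent signal.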

[17] = biological target: Glucocorticoid receptor (Homo sapiens) (UniProt P04150); assay: qHTS assay to identify small molecule agonists of the glucocorticoid receptor (GR) signaling pathway (AID 720691; active = well fitted activation curve with a large enough effect in the signal ratio in the repeat runs, not every such curve was filed as active; the % refers to the signal ratio; also: potency is read from the fitted curve at half-maximal effect)
Sequence of Glucocorticoid receptor (Homo sapiens) (P04150 whole entry, looked up): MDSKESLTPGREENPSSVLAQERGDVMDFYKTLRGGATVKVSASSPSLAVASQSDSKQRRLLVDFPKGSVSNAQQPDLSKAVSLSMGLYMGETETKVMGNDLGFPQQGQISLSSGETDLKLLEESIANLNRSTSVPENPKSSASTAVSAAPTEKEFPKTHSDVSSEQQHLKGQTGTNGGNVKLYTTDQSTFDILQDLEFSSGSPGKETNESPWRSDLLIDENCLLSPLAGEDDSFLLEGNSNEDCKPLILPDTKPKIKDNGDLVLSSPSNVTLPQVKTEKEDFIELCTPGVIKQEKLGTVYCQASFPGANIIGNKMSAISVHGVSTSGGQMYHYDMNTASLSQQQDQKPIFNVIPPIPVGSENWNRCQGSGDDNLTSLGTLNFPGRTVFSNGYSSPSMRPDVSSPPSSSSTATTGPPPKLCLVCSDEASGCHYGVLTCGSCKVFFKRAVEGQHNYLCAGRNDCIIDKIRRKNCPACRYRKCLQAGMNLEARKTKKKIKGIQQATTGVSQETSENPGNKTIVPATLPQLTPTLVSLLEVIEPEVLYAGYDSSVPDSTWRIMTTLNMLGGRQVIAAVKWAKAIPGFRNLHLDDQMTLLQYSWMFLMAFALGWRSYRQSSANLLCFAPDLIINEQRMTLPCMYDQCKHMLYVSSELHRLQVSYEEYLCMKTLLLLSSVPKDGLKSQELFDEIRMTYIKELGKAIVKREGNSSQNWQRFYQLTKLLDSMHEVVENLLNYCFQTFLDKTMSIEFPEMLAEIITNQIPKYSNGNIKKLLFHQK
Procedure, shortened: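 HeLa GR-bla reporter line; cells pre-incubated 4 h, compound in DMSO 18 h at 37 C; LiveBLAzer B/G FRET substrate 2 h RT; fluorescence intensity read-out.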

[18] = biological target: Glucocorticoid receptor (Homo sapiens) (UniProt P04150); assay: qHTS assay to identify small molecule antagonists of the glucocorticoid receptor (GR) signaling pathway (AID 720692; active = well fitted inhibition curve with a large enough effect in the signal ratio in the repeat runs, not every such curve was filed as active; the % refers to the signal ratio)
Procedure, shortened: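 Read-out: beta-lactamase FRET substrate fluorescence, 2 h at room temperature, in HeLa cells stably carrying a GRE-driven bla reporter. Compounds were co-incubated with 5 nM dexamethasone agonist (final) for 18 h at 37 C.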

[19] = qHTS assay for small molecule agonists of the p53 signaling pathway (AID 651631; calls by dose curve; also: nearly all actives have a fitted effect of over 15% in size)
Procedure, shortened: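 We treat p53RE-bla HCT-116 cells with compounds for 16 h at 37 °C, add LiveBLAzer B/G FRET substrate for 2 h at room temperature, and measure fluorescence intensity.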

[20] = qHTS assay to test for compound auto fluorescence at 590 nm (red) in HepG2 cells (AID 720674)
Procedure, shortened: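 Rose Bengal sodium served as the red fluorophore standard. HepG2 monolayers (overnight attachment, MEM with 10% FBS) were exposed to test compounds for 1 hr at 37 C and read at Ex 540/Em 590 nm.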

Measured: Potency

CC(C)(O)C(=O)c1ccccc1
not listed: [19] | [20]
inactive: all other assays above

Nc1c2c(nc3ccccc13)CCCC2O (configuration not stated)
not listed: [2] | [11] | [20]
inactive: all other assays above

NC(=O)c1ccc(N)cc1
not listed: [2] | [5] | [6] | [15] | [20]
inactive: all other assays above

O=C[C@H](O)[C@@H](O)[C@H](O)[C@H](O)CO
not listed: [2] | [5] | [8] | [15]
inactive: all other assays above

O=C1CC2CC1C1CCCC21 (configuration not stated)
active: [17] 54.9 µM
not listed: [1] | [8] | [11]
inactive: all other assays above

CC[N+](C)(C)c1cccc(O)c1
not listed: [2] | [5] | [6] | [15] | [17] | [18]
inactive: all other assays above

CC(C)CCCC(C)N (configuration not stated)
not listed: [2] | [20]
inactive: all other assays above

Nc1nc2c(ncn2COC(CO)CO)c(=O)[nH]1
not listed: [2] | [4] | [5] | [8] | [18]
inactive: all other assays above

CCN(Cc1ccncc1)C(=O)C(CO)c1ccccc1 (configuration not stated)
not listed: [1] | [6] | [18]
inactive: all other assays above

Cc1ccc(=O)n(-c2ccccc2)c1
not listed: [2] | [5] | [17] | [18]
inactive: all other assays above

O=c1cc(CO)occ1O
not listed: [2] | [20]
inactive: all other assays above

O=C1OC(=O)C2CCCCC12 (configuration not stated)
not listed: [2] | [20]
inactive: all other assays above

CC(=O)OC/C=C(\C)CC/C=C(\C)CCC=C(C)C
not listed: [2] | [17] | [18] | [19] | [20]
inactive: all other assays above

CO/N=C(/C(=O)N[C@@H]1C(=O)N2C(C(=O)OCOC(=O)C(C)(C)C)=C(C)CS[C@H]12)c1csc(N)n1
not listed: [5] | [6] | [8] | [11] | [17] | [18] | [19]
inactive: all other assays above
